From PubChem BioAssay AID722 (NMMLSC, 2007)
Hit rate of the full screen: of about 1,300 compounds, about 40 (3%) were called active. The full list was thinned out, with actives kept by preference. Unmarked numbers belong to inactive results. No stated cut-off is given here; in the data, active means inhibition above about 30%; inactive means the rest.

Target: fMet-Leu-Phe receptor (Homo sapiens) (UniProt P21462)
Assay: human FPR1 ligand displacement screen – cell-based, flow cytometry, SAR analysis, primary screen (AID 722)
Settings: FPR-expressing cells, fluorescent ligand binding inhibition, active compounds read high, concentration not given here

fMet-Leu-Phe receptor (Homo sapiens), sequence (P21462 whole entry, looked up): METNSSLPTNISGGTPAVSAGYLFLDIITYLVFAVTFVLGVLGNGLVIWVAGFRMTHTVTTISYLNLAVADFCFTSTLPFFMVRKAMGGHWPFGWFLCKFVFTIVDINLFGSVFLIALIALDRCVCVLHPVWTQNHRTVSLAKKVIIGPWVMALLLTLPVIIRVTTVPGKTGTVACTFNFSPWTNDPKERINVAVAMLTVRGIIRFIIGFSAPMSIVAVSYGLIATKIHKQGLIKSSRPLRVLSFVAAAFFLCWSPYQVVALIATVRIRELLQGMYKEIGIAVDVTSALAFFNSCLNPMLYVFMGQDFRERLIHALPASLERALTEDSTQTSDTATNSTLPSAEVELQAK

| SMILES | inhibition |
| --- | --- |
| COc1ccc(/C(O)=C2/C(=O)C(=O)N(c3ccc(C)c(Br)c3)C2c2cccc(F)c2)cc1 (centres undefined) | 20.6% |
| CC(=O)C1=C(O)C(=O)N(CCN2CCOCC2)C1c1ccc([N+](=O)[O-])cc1 (centres undefined) | 5.7% |
| Cc1ccc(C)c(Cn2c(=O)cc(C)c3c(C)nn(-c4cccc(F)c4)c32)c1 | -2.2% |
| Cn1c(OCc2cccnc2)nc2c1c(=O)n(Cc1ccc(F)cc1)c(=O)n2C | 1% |
| O=C1C(=O)N(Cc2cccnc2)C(c2ccccc2Cl)/C1=C(\O)c1ccccc1 (centres undefined) | 1.8% |
| COc1ccc(C2SCC(=O)N2c2ccc(Br)cc2)cc1 (centres undefined) | 1.9% |
| CCOC(=O)Cc1c(C)nc2c(-c3ccccc3)c(-c3ccccc3)[nH]n2c1=O | -11.4% |
| O=C1NC(c2ccc(Br)cc2)/C(=C(\O)c2ccc(Cl)cc2)C1=O (centres undefined) | 46.3% (active) |
| COc1ccc(-c2c(C(F)(F)F)oc3cc(OC(=O)c4ccco4)ccc3c2=O)cc1OC | 43.5% (active) |
| O=C1C(=O)N(c2nc3ccccc3s2)C(c2cccc(F)c2)/C1=C(\O)c1ccccc1 (centres undefined) | 4.3% |
| COc1ccc(C2/C(=C(\O)c3ccccc3)C(=O)C(=O)N2c2cccc(Cl)c2)c(OC)c1 (centres undefined) | 47.6% (active) |
| O=C(C1=C(O)C(=O)N(CCc2ccccc2)C1c1ccc([N+](=O)[O-])cc1)c1cccs1 (centres undefined) | -7.4% |
| COc1cc(C)c2c(=O)c(Oc3ccccc3)c(C(F)(F)F)oc2c1 | 4.2% |
| CCC(C)(C(=O)NC1CCCCC1)N(C)C(=O)Cc1cccs1 (centres undefined) | -25.1% |
| CC(C)C(=O)N(Cc1ccco1)S(=O)(=O)c1cccc2cccnc12 | 82.2% (active) |
| CC(C)(C)c1ccc(C2/C(=C(\O)c3ccc(F)cc3)C(=O)C(=O)N2Cc2cccnc2)cc1 (centres undefined) | -1.6% |
| Cc1[nH]n2c(=O)cc(Cc3ccccc3)nc2c1-c1ccccc1 | 6.8% |
| CCc1cc2c(=O)c(-c3nc4ccccc4n3C)c(C)oc2c(CN2CCCCC2)c1O | -12.9% |
| O=C(C1=C(O)C(=O)N(CCc2ccccc2)C1c1ccc(Cl)cc1)c1cccs1 (centres undefined) | 77.6% (active) |
| COc1cccc(C2C(C(=O)c3cc4ccccc4o3)=C(O)C(=O)N2CCCN(C)C)c1 (centres undefined) | -4.2% |
| COc1ccc(C2C(C(C)=O)=C(O)C(=O)N2Cc2ccco2)cc1OC (centres undefined) | 1.8% |
| O=C(C1=C(O)C(=O)N(CCCN2CCOCC2)C1c1cccnc1)c1ccco1 (centres undefined) | -9.2% |
| COc1ccc(Cl)cc1N1C(=O)CSC1c1ccccc1F (centres undefined) | 4.1% |
| COc1ccc(OC)c(NC(=O)C(C)n2sc3ccccc3c2=O)c1 (centres undefined) | 2.2% |

| SMILES | inhibition |
| --- | --- |
| Cc1ccc(N2C(=O)CSC2c2ccc(C(C)C)cc2)cc1 (centres undefined) | -5.6% |
| Cc1nnc(N2C(=O)C(=O)/C(=C(/O)c3ccc(F)cc3)C2c2cccc(Oc3ccccc3)c2)s1 (centres undefined) | -8.8% |
| COc1ccc(/C(O)=C2/C(=O)C(=O)N(CCCn3ccnc3)C2c2ccc(O)c(OC)c2)cc1 (centres undefined) | -11% |
| Cc1ccc(/C(O)=C2\C(=O)C(=O)NC2c2ccccc2)cc1 (centres undefined) | 0.5% |
| COc1ccc(C2/C(=C(\O)c3ccccc3)C(=O)C(=O)N2CCCn2ccnc2)c(OC)c1 (centres undefined) | 79.1% (active) |
| COc1ccc(-c2c(C)[nH]n3c(=O)c(Cc4ccccc4)c(C)nc23)cc1 | 6.3% |
| COc1ccccc1-c1c(C(F)(F)F)oc2cc(OC(=O)c3ccco3)ccc2c1=O | 59% (active) |
| COc1cc(C2C(C(=O)c3cc4ccccc4o3)=C(O)C(=O)N2CCN(C)C)ccc1O (centres undefined) | 88.7% (active) |
| COc1ccccc1-c1c(C(F)(F)F)oc2cc(OC(=O)N3CCOCC3)ccc2c1=O | 9.4% |
| COc1cc(C2C(C(=O)c3cc4ccccc4o3)=C(O)C(=O)N2CCCN(C)C)cc(OC)c1OC (centres undefined) | 14.6% |
| CCOC(=O)c1c(NC(=O)C2CCCC2)sc2c1CCC(CC)C2 (centres undefined) | -13.3% |
| Cc1onc(-c2c(Cl)cccc2Cl)c1C(=O)N1CCC(C)CC1 | 5.9% |
| CC(C)c1ccc(C2/C(=C(\O)c3ccccc3)C(=O)C(=O)N2Cc2cccnc2)cc1 (centres undefined) | 40.5% (active) |
| CCN(C(=O)c1noc2c1CCCCC2)c1cccc(C)c1 | -6.2% |
| CCCC(=O)N1CCc2cc(OC)c(OC)cc2C1COc1ccc(OC)cc1 (centres undefined) | -2.3% |
| CCOc1ccc(C2/C(=C(/O)c3ccccc3)C(=O)C(=O)N2CCO)cc1 (centres undefined) | 1.5% |
| Cn1c(NCCO)nc2c1c(=O)n(Cc1ccc(F)cc1)c(=O)n2C | -9.2% |
| O=C1C(=O)N(c2nncs2)C(c2ccc(F)cc2)/C1=C(\O)c1ccccc1 (centres undefined) | 5.9% |
| CC(=O)C1=C(O)C(=O)N(CCc2c(C)[nH]c3ccccc23)C1c1cccc([N+](=O)[O-])c1 (centres undefined) | 9.3% |
| COC(=O)c1ccc(C2C(C(C)=O)=C(O)C(=O)N2c2ccc(OCC(=O)O)cc2)cc1 (centres undefined) | 2.2% |
| COc1ccc(C2C(C(=O)c3cccs3)=C(O)C(=O)N2Cc2cccnc2)cc1 (centres undefined) | -9.5% |
| COc1ccc(C2/C(=C(/O)c3ccccc3)C(=O)C(=O)N2Cc2ccccc2)c(OC)c1 (centres undefined) | -11% |
| COc1cccc(C2/C(=C(\O)c3ccc(F)cc3)C(=O)C(=O)N2Cc2cccnc2)c1 (centres undefined) | 1% |
| COc1ccc(-c2c(C(F)(F)F)oc3cc(OC(=O)c4ccc(C)cc4)ccc3c2=O)cc1OC | -0.2% |

| SMILES | inhibition |
| --- | --- |
| Cc1cccc(N2C(=O)C(=O)/C(=C(/O)c3ccccc3)C2c2cccc(F)c2)c1 (centres undefined) | 4.1% |
| COc1cc(C2C(C(C)=O)=C(O)C(=O)N2c2ccc(Br)cc2)ccc1O (centres undefined) | 35.8% (active) |
| COc1ccccc1C1CC(c2ccccc2)=NN1C(=O)c1ccccc1 (centres undefined) | 0% |
| COCCCN1C(=O)C(=O)/C(=C(/O)c2ccccc2)C1c1ccc2c(c1)OCO2 (centres undefined) | -1.2% |
| CCOC(=O)c1c(NC(=O)c2cc(F)c(F)cc2Cl)sc2c1CCC2 | -9.6% |
| COC(=O)c1c(NC(=O)c2cccc(Br)c2)sc2c1CCCC2 | -4.7% |
| O=C(O)CCc1oc2cc(O)ccc2c(=O)c1-c1nc2ccccc2[nH]1 | 11.1% |
| CCOc1ccccc1C1CC(=O)NC2=C1C(=O)CC(c1ccccc1Cl)C2 (centres undefined) | -7.2% |
| CCCCCCOc1cccc(N2C(=O)C(=O)/C(=C(\O)c3ccccc3)C2c2ccc(C(C)C)cc2)c1 (centres undefined) | -11.9% |
| CCOC(=O)c1c(NC(=O)c2ccco2)sc2c1CCC(C)C2 (centres undefined) | -0.4% |
| O=C1C(=O)N(CCN2CCOCC2)C(c2cccc(Br)c2)/C1=C(\O)c1ccccc1 (centres undefined) | 1.8% |
| O=C1C(=O)N(Cc2cccnc2)C(c2ccc(Br)cc2)/C1=C(\O)c1ccccc1 (centres undefined) | -0.7% |
| COc1ccc(C2C(C(=O)c3ccco3)=C(O)C(=O)N2CCN2CCOCC2)c(OC)c1 (centres undefined) | 49.5% (active) |
| O=C(C1=C(O)C(=O)N(CCCN2CCOCC2)C1c1cccnc1)c1cc2ccccc2o1 (centres undefined) | 22.2% |
| CCOC(=O)c1cc2ccccc2n1CC(=O)c1ccccc1 | -0.2% |
| CCOC(=O)c1c(NC(=O)c2ccc(F)cc2)sc(C)c1C | -3.4% |
| Cc1sc2c(c1C)c(=O)n(Cc1ccccc1)c(=O)n2Cc1ccccc1F | 38.5% (active) |
| COc1cccc(C2C(C(C)=O)=C(O)C(=O)N2c2ccc(C)c(Br)c2)c1 (centres undefined) | -9% |
| O=C(c1ccccc1)N(Cc1ccco1)Cc1ccco1 | 7.4% |
| O=C(Oc1ccc2c(=O)c(Oc3ccccc3Cl)c(C(F)(F)F)oc2c1)c1cccs1 | -8.1% |
| O=C(C1=C(O)C(=O)N(CCCn2ccnc2)C1c1cccnc1)c1cccs1 (centres undefined) | 3.5% |
| CCc1cc2c(=O)c(-c3nc4ccccc4[nH]3)c(C)oc2cc1OC(C)=O | -0.7% |
| Cc1nc2c(-c3ccc(Cl)cc3)c(C(F)(F)F)[nH]n2c(=O)c1Cc1ccccc1 | 50.1% (active) |
| COCCCN1C(=O)C(=O)/C(=C(/O)c2ccc(C)cc2)C1c1ccc(C(C)C)cc1 (centres undefined) | 2.7% |

| SMILES | inhibition |
| --- | --- |
| Cc1cc(N2C(=O)CSC2c2ccccc2F)ccc1Br (centres undefined) | 0.4% |
| CC(C)(C)c1ccc(C2/C(=C(\O)c3ccccc3)C(=O)C(=O)N2Cc2cccnc2)cc1 (centres undefined) | -8.3% |
| CCc1c(C)nc2c(-c3ccccc3OC)c(C)[nH]n2c1=O | 5.5% |
| O=C(O)CCCN1C(=O)C(=O)/C(=C(/O)c2ccccc2)C1/C=C/c1ccccc1 (centres undefined) | 44.6% (active) |
| COc1ccc(C2C(C(=O)c3cccs3)=C(O)C(=O)N2CCCn2ccnc2)c(OC)c1 (centres undefined) | 1.7% |
| CCC(C)(C(=O)NC1CCCCC1)N(Cc1cccs1)C(C)=O (centres undefined) | 57.2% (active) |
| COc1cccc(C(=O)N(Cc2ccco2)Cc2ccccc2F)c1 | -2.3% |
| CCc1cc2c(=O)c(-c3nc4ccccc4s3)c(C)oc2cc1OC(C)=O | 4% |
| O=C1CC(c2cccc(F)c2)C2=C(CC(c3cccs3)CC2=O)N1 (centres undefined) | -6.6% |
| COc1cccc(N(Cc2nnc3n2CCCCC3)C(=O)Nc2ccccc2)c1 | -7.8% |
| COC(=O)c1ccccc1NC(=O)NC1CCCCC1 | -4.1% |
| O=C1CSC(c2ccc(F)cc2)N1c1ccccc1F (centres undefined) | -3% |
| COCCN1C(=O)C(=O)/C(=C(/O)c2ccccc2)C1c1ccc(OC)cc1OC (centres undefined) | 10.5% |
| COc1ccc(C2/C(=C(\O)c3ccccc3)C(=O)C(=O)N2CCN2CCOCC2)c(OC)c1 (centres undefined) | 17% |
| COc1cc(C2C(C(=O)c3cc4ccccc4o3)=C(O)C(=O)N2CCN(C)C)cc(OC)c1OC (centres undefined) | -6.9% |
| COc1ccc(C2C(C(=O)c3ccco3)=C(O)C(=O)N2CCN2CCOCC2)cc1 (centres undefined) | 2.9% |
| Cc1onc(-c2c(Cl)cccc2Cl)c1C(=O)N1CCCC(C)C1 (centres undefined) | -2.1% |
| COc1ccc(C2C(C(=O)c3cccs3)=C(O)C(=O)N2CCN2CCOCC2)c(OC)c1 (centres undefined) | 62% (active) |
| CCN1CCC2(CC1)N=C(c1ccccc1)C(=S)N2C(=O)c1ccccc1 | 2.1% |
| COc1ccc(C2CC(=O)C3=C(C2)NC(=O)CC3c2cccs2)cc1OC (centres undefined) | -3.3% |
| Cc1ccc(/C(O)=C2\C(=O)C(=O)NC2c2ccc(C)cc2)cc1 (centres undefined) | -7.7% |
| COc1ccc(Cn2c(=S)[nH]c3cc4ccccc4cc3c2=O)cc1 | -2.8% |
